Source: PubChem BioAssay (National Center for Advancing Translational Sciences (NCATS))
Compounds with a hit are over-represented: about 21% of the library has one in this group of screens.
Pf growth 48h – inhibits P. falciparum growth in the first generation, 48 h; P. falciparum luciferase growth in erythrocytes, 48 h; Potency, µM (titrated, usually from 28.7 µM), inactives show top-dose activity change, negative = inhibition, hits mostly inhibitors; 5.9% of 310,000 active; note: potency is the fitted concentration of half-maximal effect; % is set by controls: 0 for no effect and ±100 for the full control effect
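Erythrocytes infected with P. falciparum carrying an integrated firefly luciferase reporter (2% hematocrit, 0.1% parasitemia final) were exposed to compounds in RPMI 1640 with 0.5% Albumax at 37 C, 5% CO2. Growth inhibition was scored as reduced luminescence.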
Cycloheximide cs – affects cycloheximide protein synthesis inhibition readout, counter-screen; cell reporter, cycloheximide protein synthesis inhibition counterscreen; max response, %; 12% of 300,000 active; AID 2314; in the data active = max response mostly above about 13%, no sharp cut-off; inactive = mostly below about 14%; note: read at 38.3 µM for the half of the compounds with a filed dose; 0% is about no effect
NS1 inh – influenza NS1 inhibition; Potency, µM (titrated, usually from 46.1 µM), inactives show at the highest dose activity, positive = more growth; 0.4% of 270,000 active; calls by dose curve; note: potency is the fitted concentration of half-maximal effect; actives are rising curves; nearly all actives have a fitted effect of over 50% in size
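Read-out: OD600 growth recovery of NS1-expressing budding yeast. Cells grown overnight at 30C in -URA glucose medium, washed, resuspended and diluted 1:100 in 2% galactose assay medium, pH 6.0. Same strain lacking NS1 served as positive control.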
Shiga toxin inh – inhibitors of Shiga toxin in Vero cells; Vero cells, Shiga toxin protein synthesis inhibition reporter; inhibition, % at 38.7 µM; 9.2% of 290,000 active; AID 2315; in the data active = inhibition mostly above about 28%, no sharp cut-off; inactive = mostly below about 43%; note: 0% is about no effect
Pf growth 96h – P. falciparum growth inhibition at 96 hour, primary screen for plastid delayed-death inhibitors; P. falciparum luciferase reporter growth, 96 h; Potency, µM (top dose mostly 28.7 µM), for the others: at the top dose activity change, negative = inhibition, actives largely listed as inhibitors; 6.9% of 320,000 active; note: potency is the fitted concentration of half-maximal effect; % is set by controls: 0 for no effect and ±100 for the full control effect
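Erythrocytes infected with luciferase-expressing P. falciparum were dispensed at 2% hematocrit and 0.05% parasitemia (final), then incubated with compounds 96 hours at 37 C in 5% CO2. Luminescence after detection reagent addition reported growth.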
Starred values were filed as active, the others as inactive; u = inconclusive; x = not tested or not shown. Unless noted, calls come from the whole dose curve; as a rule, active = well fitted inhibition curve with a large enough effect; inconclusive = small, poorly fitted or top-dose-only effect, or another doubt; inactive = no such curve, though single readings can be large or run the other way.

SMILES | Pf growth 48h | Cycloheximide cs | NS1 inh | Shiga toxin inh | Pf growth 96h
O=C1OC(c2ccccc2)=C/C1=C/N1CCOCC1 | 159% | 17* | 3% | 63* | u
CCN(CC)S(=O)(=O)c1cc(NC(=O)C(C)Nc2ccccc2N2CCOCC2)ccc1C (stereo not drawn) | u | 4 | x | 36 | 7.4µM*
COc1ccc(C(=O)Nc2ccccc2)cc1S(=O)(=O)Nc1cc(C)on1 | 4% | -1 | -3% | 11 | 3%
Cc1c(CN2CCC(n3nccc3NC(=O)C3CC3)CC2)[nH]c2ccccc12 | u | -4 | 0% | -12 | 4%
Cc1ccc(SCc2c(C(=O)N/N=C/c3ccoc3)nnn2-c2nonc2N)cc1 | 15% | -4 | 17% | -11 | 9%
O=C(NCc1ccccc1)c1cnc2n(c1=O)CCS2 | -9% | -3 | 3% | -13 | -18%
CC(C)CCNC(=O)c1cccc(C(=O)NCCC(C)C)c1 | x | -6 | -1% | -15 | -24%
O=C(Nc1cccnc1Cl)C1CCCN(c2ncnc3c2nc2n3CCCCC2)C1 (stereo not drawn) | -10% | 1 | -28% | 8 | 12µM*
Cc1cc(OCC(=O)N2CCc3ccccc3C2)c2c(-c3ccccc3)cc(=O)oc2c1 | u | 5 | 4% | -14 | x
CCS(=O)(=O)N1CCC(C(=O)NCc2cc(OC)ccc2OC)CC1 | 4% | -2 | -2% | 3 | x
Cc1nc(-c2ccc(Cl)cc2)sc1C1(C)CC(c2ccc(C#N)cc2)=NO1 (stereo not drawn) | -1% | 1 | -1% | 14 | 72%
COC(=O)c1cc(-c2ccc(S(=O)(=O)N3CCCC3)cc2)c(C(F)(F)F)s1 | u | -1 | 6% | -8 | u
CC(OC(=O)C1CCN(S(=O)(=O)c2ccc(Cl)cc2)CC1)C(=O)N1CCc2ccccc21 (stereo not drawn) | u | -1 | 3% | -5 | x
CCN(CC)S(=O)(=O)c1cccc(NC(=O)CNc2cccc(S(=O)(=O)N3CCCC3)c2)c1 | u | -2 | 4% | -10 | u
Cc1nnc(NC(=O)CSc2nnc(CC(=O)Nc3ccccc3F)n2C)s1 | 13% | -3 | 2% | -7 | 28%
CCn1c(SCC(=O)N2CCCC2)nnc1-c1ccc(S(=O)(=O)N2CCCCCC2)cc1 | 9.3µM* | 2 | -10% | -7 | u
CCN(CC)S(=O)(=O)c1ccc(N2CCOCC2)c(NC(=O)c2ccc(NC(C)=O)cc2)c1 | u | 1 | -14% | -8 | u
C/C(Cn1cnc([N+](=O)[O-])n1)=N\NC(=O)c1ccncc1 | 17% | 4 | -1% | 16 | 18%
Cc1ccccc1N1C(=O)C(Cl)=C(N2CCN(c3ccccc3)CC2)C1=O | 0% | 1 | -8% | -8 | 3.7µM*
O=C(CSc1nc2ccccc2s1)NCCOc1ccccc1 | 28% | 15* | -4% | 17 | -5%
C/C(CC(=O)NCc1ccco1)=N\NC(=O)CC#N | 7% | -3 | 6% | 5 | 85%
COc1cccc(NC(=O)CN2C(=O)NC(C)(CC(C)C)C2=O)c1 (stereo not drawn) | -29% | 1 | x | -21 | 24%
COc1ccc(/C(C)=N/NS(=O)(=O)c2cc(C)ccc2C)c(OC)c1 | 0% | 6 | x | -6 | u
CCOc1nc(OCC)c2cnn(C)c2n1 | 35% | -2 | -1% | -21 | 84%
CC(=O)Nc1ccc(Oc2nc(-c3ccccn3)nc3ccccc23)cc1 | u | 58* | -4% | 54* | 12µM*
SMILES | Pf growth 48h | Cycloheximide cs | NS1 inh | Shiga toxin inh | Pf growth 96h
COc1cc(C(=O)N2CCN(S(=O)(=O)c3ccc(C)cc3C)CC2)ccc1OCC(=O)N1CCOCC1 | u | x | x | x | -23%
O=C(CNCCC1=CCCCC1)Nc1ccccc1N1CCCCC1 | 13µM* | -5 | -32% | -8 | 12%
CNC(=O)c1ccc2snnc2c1 | x | -3 | -2% | -7 | -2%
C=CCOc1cccc(C(=O)Nc2ncn[nH]2)c1 | 8% | -3 | 5% | -2 | 10%
CCOc1ccc(C(=O)C[n+]2cccc3cc(C)ccc32)cc1 | 8.3µM* | -3 | 6% | 0 | 7%
COc1ccc(CNc2oc(COc3ccccc3)nc2C#N)cc1 | -2% | 20* | -69% | 40* | u
O=C(NCC(=O)N(c1cccnc1)C(C(=O)NC1CCCC1)c1cccs1)c1cccs1 (stereo not drawn) | -2% | -3 | 2% | -17 | 12µM*
CCC(=O)N1CCCC(C(=O)c2ccc(-c3ccccc3)cc2)C1 (stereo not drawn) | 18% | 13* | -27% | 47 | -11%
COC(=O)CSc1nnc(CNC(=O)c2ccc(S(=O)(=O)N3CCCCC3)cc2)n1C | 6% | -3 | -4% | -19 | 1.5µM*
C[n+]1c(-c2ccccc2)cc(-c2ccc(O)cc2)cc1-c1ccccc1 | u | -2 | x | -3 | 2.1µM*
CCCCNC(=S)N=Nc1c(O)n(Cc2ccccc2)c2ccccc12 | 13µM* | -1 | 13% | -12 | 10µM*
Oc1ccc(Br)cc1-c1nc2cnccn2c1NC1CCCC1 | 2.6µM* | -3 | -42% | -12 | -4%
Cc1ccc(CNC(=O)CCC(=O)Nc2nnc(C(C)C)s2)cc1 | 23% | -2 | 2% | 9 | 37%
Cn1cc(NC(=O)Nc2ccc(C(F)(F)F)cc2)c(C(F)(F)F)n1 | u | -2 | -37% | 17 | u
C=CCn1c(C)cc(C(=O)CSc2nnc(-c3cccc(S(=O)(=O)N(CC)CC)c3)o2)c1C | 10µM* | 16 | u | -17 | u
O=C(c1cc(-c2ccc(Cl)c(Cl)c2)on1)N1CCN(c2ccccc2)CC1 | 29% | 3 | -2% | 34 | -3%
Cc1ccc(S(=O)(=O)N2CCN(S(=O)(=O)c3ccc(C)cc3)C3OCCOC32)cc1 (stereo not drawn) | 15% | -7 | 1% | -9 | -7%
COc1ccc(C2CC(c3ccccc3)=NN2C(=O)CN2N=NC3C(=O)N(c4cccc(F)c4)C(=O)C32)cc1 (stereo not drawn) | -14% | 11* | 24% | -9 | u
CCCCCCCCOc1ccccc1C(=O)Nc1ccc(C(=O)OCC[N+](C)(CC)CC)cc1 | 15µM* | x | x | x | 1.3µM*
COCCC(=O)N1CCCC(C(=O)c2ccc(Oc3ccccc3)cc2)C1 (stereo not drawn) | -6% | 14 | -4% | -17 | u
CCOc1ccc(N2CC(C(=O)N3CCN(C(=O)c4ccco4)CC3)CC2=O)cc1 (stereo not drawn) | -10% | 4 | u | 7 | 0%
CC(C)c1ccc(OCC(O)CNC(C)c2ccccc2)cc1 (stereo not drawn) | 4.7µM* | -2 | -1% | 5 | u
Nc1c(S(=O)(=O)c2cccs2)c2nc3ccccc3nc2n1Cc1ccc2c(c1)OCO2 | 15µM* | -5 | u | -41 | x
O=C(CN1CCN(CC(=O)Nc2ccccc2Cl)CC1)NCC1(N2CCOCC2)CCCCC1 | 10µM* | x | x | x | u
